Measurements as given in PubChem BioAssay (EPA / NIEHS).
Values joined by “and” are separate entries in the source; they are usually repeats but may differ in a detail not shown here. Identical values can stand only once. Results filed as inconclusive are left out. More than one record can exist for a structure, and the calls need not agree. Active and inactive are the calls of the source. Rule for the calls, unless noted: active = hit-call score of the fitted dose curve at least 0.9, where 1 is the maximum; inactive = score below 0.9.

Key:
[1] = read-out: solute carrier (SLC22A1), SLC22A1 (gene 6580); assay: LTEA_HepaRG_SLC22A1: Life Technologies and Expression Analysis (LTEA) Assay for solute carrier (SLC22A1) using HepaRG (AID 2283524); settings: mRNA level, 48 h; actives raise or lower the signal
Method in brief: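 Differentiated human HepaRG cells in serum-free induction medium, exposed 48 h in duplicate to 8-point half-log series from 100 µM top in 0.5% DMSO. SLC22A1 mRNA by TaqMan qRT-PCR normalized to ACTB, GAPDH, POLR2A; bidirectional fit versus DMSO.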

[2] = read-out: Pyruvate Dehydrogenase Kinase 4 (PDK4), PDK4 (gene 5166); assay: LTEA_HepaRG_PDK4: Life Technologies and Expression Analysis (LTEA) Assay for Pyruvate Dehydrogenase Kinase 4 (PDK4) using HepaRG (AID 2283525); settings: mRNA level, 48 h; actives raise or lower the signal
Method in brief: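 HepaRG cells plated 48 h, then switched to serum-free induction medium and exposed in duplicate for 48 h to 8 half-log concentrations from 100 uM in 0.5% DMSO. PDK4 mRNA measured by qRT-PCR, normalized to ACTB, GAPDH and POLR2A; bidirectional fit versus DMSO.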

[3] = read-out: NAD(P)H dehydrogenase [quinone] 1 (NQO1), NQO1 (gene 1728); assay: LTEA_HepaRG_NQO1: Life Technologies and Expression Analysis (LTEA) Assay for NAD(P)H dehydrogenase [quinone] 1 (NQO1) using HepaRG (AID 2283526); settings: mRNA level, 48 h; actives raise or lower the signal
Method in brief: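 Human HepaRG hepatic cells received chemicals for 48 h in serum-free induction medium with 0.5% DMSO, up to 100 uM. Expression was assessed by TaqMan qRT-PCR against housekeeping controls and fitted bidirectionally against DMSO.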

[4] = read-out: Nuclear factor erythroid 2-related factor 2 (Homo sapiens) (UniProt Q16236); assay: LTEA_HepaRG_NFE2L2: Life Technologies and Expression Analysis (LTEA) Assay for Nuclear factor erythroid 2-related factor 2 (NFE2L2) Transcription Factor using HepaRG (AID 2283527); settings: mRNA level, 48 h; actives raise or lower the signal
Method in brief: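 Differentiated human HepaRG cells, serum-free induction medium, exposed 48 h in duplicate to eight half-log concentrations up to 100 uM in 0.5% DMSO. NFE2L2 mRNA by Fluidigm TaqMan qRT-PCR, normalised to ACTB, GAPDH, POLR2A; bidirectional change versus DMSO.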

[5] = read-out: Signal transducer and activator of transcription 3 (Homo sapiens) (UniProt P40763); assay: LTEA_HepaRG_STAT3: Life Technologies and Expression Analysis (LTEA) Assay for Signal transducer and activator of transcription (STAT3) using HepaRG (AID 2283529); settings: mRNA level, 48 h; actives raise or lower the signal
Method in brief: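 Differentiated HepaRG cells, serum-free induction medium, dosed 48 h in duplicate, 8 half-log concentrations from 100 uM in 0.5% DMSO. STAT3 mRNA by qRT-PCR, normalised to ACTB, GAPDH, POLR2A; bidirectional fit versus DMSO.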

[6] = read-out: solute carrier (SLCO1B1), SLCO1B1 (gene 10599); assay: LTEA_HepaRG_SLCO1B1: Life Technologies and Expression Analysis (LTEA) Assay for solute carrier (SLCO1B1) using HepaRG (AID 2283530); settings: mRNA level, 48 h; actives raise or lower the signal
Method in brief: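 HepaRG, serum-free induction medium, 48 h dosing, 8-pt half-log from 100 uM, 0.5% DMSO vehicle, duplicates. Readout: SLCO1B1 mRNA, qRT-PCR, ACTB/GAPDH/POLR2A normalization; up or down fit vs DMSO.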

[7] = read-out: sulfotransferase 2A1 (SULT2A1), SULT2A1 (gene 6822); assay: LTEA_HepaRG_SULT2A1: Life Technologies and Expression Analysis (LTEA) Assay for sulfotransferase 2A1 (SULT2A1) using HepaRG (AID 2283531); settings: mRNA level, 48 h; actives raise or lower the signal
Method in brief: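 Transcript levels of SULT2A1, quantified by qRT-PCR and normalized to three housekeeping genes, serve as the readout. Human HepaRG cultures receive test chemicals for 48 h at up to 100 uM in half-log steps, with 0.5% DMSO vehicle.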

[8] = read-out: Transforming Growth Factor (TGFA), TGFA (gene 7039); assay: LTEA_HepaRG_TGFA: Life Technologies and Expression Analysis (LTEA) Assay for Transforming Growth Factor (TGFA) using HepaRG (AID 2283532); settings: mRNA level, 48 h; actives raise or lower the signal
Method in brief: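 Differentiated HepaRG cells exposed 48 hours in serum-free induction medium, 0.5% DMSO vehicle, 8-point half-log series from 100 uM, in duplicate. TGFA mRNA by TaqMan qRT-PCR, normalised to ACTB, GAPDH, POLR2A; bidirectional fit versus DMSO.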

[9] = read-out: Transforming Growth Factor (TGFB1), TGFB1 (gene 7040); assay: LTEA_HepaRG_TGFB1: Life Technologies and Expression Analysis (LTEA) Assay for Transforming Growth Factor (TGFB1) Transporter using HepaRG (AID 2283533); settings: mRNA level, 48 h; actives raise or lower the signal
Method in brief: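 HepaRG, 48 h post-plating, switched to serum-free induction medium; chemicals 100 uM top, half-log, 8 pts, 0.5% DMSO, dup; 48 h exposure; RNA → Fluidigm TaqMan qRT-PCR; norm ACTB/GAPDH/POLR2A; bidirectional fit vs DMSO.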

TIMP1, TIMP1 (gene 7076) = assay: LTEA_HepaRG_TIMP1: Life Technologies and Expression Analysis (LTEA) Assay for TIMP1 using HepaRG (AID 2283534); settings: mRNA level, 48 h; actives raise or lower the signal;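 note: TaqMan qRT-PCR signal normalized to ACTB GAPDH and POLR2A housekeeping genes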
Method in brief: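 Readout is TIMP1 mRNA level measured by qRT-PCR and normalized to three housekeeping genes. Human HepaRG cells were treated for 48 h in duplicate at eight concentrations up to 100 uM (0.5% DMSO); gain or loss fitted against DMSO.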

[10] = read-out: Tumor necrosis factor receptor 1 (TNFRSF1A), TNFRSF1A (gene 7132); assay: LTEA_HepaRG_TNFRSF1A: Life Technologies and Expression Analysis (LTEA) Assay for Tumor necrosis factor receptor 1 (TNFRSF1A) using HepaRG (AID 2283535); settings: mRNA level, 48 h; actives raise or lower the signal
Method in brief: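 Read-out is TNFRSF1A transcript level by TaqMan qRT-PCR, normalized to three housekeeping genes, scored as gain or loss of signal versus 0.5% DMSO. Human HepaRG cells received test chemicals for 48 h at up to 100 uM (half-log series).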

[11] = read-out: Thyroid Hormone Responsive (THRSP), THRSP (gene 7069); assay: LTEA_HepaRG_THRSP: Life Technologies and Expression Analysis (LTEA) Assay for Thyroid Hormone Responsive (THRSP) using HepaRG (AID 2283536); settings: mRNA level, 48 h; actives raise or lower the signal
Method in brief: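 Differentiated HepaRG cells treated 48 h in serum-free induction medium with 8 half-log concentrations up to 100 uM (0.5% DMSO), duplicates. THRSP mRNA by TaqMan qRT-PCR normalised to ACTB, GAPDH, POLR2A; bidirectional fit versus DMSO.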

[12] = read-out: Cellular tumor antigen p53 (Homo sapiens) (UniProt P04637); assay: LTEA_HepaRG_TP53: Life Technologies and Expression Analysis (LTEA) Assay for Tumor Protein P53 (TP53) using HepaRG (AID 2283537); settings: mRNA level, 48 h; actives raise or lower the signal
Method in brief: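 HepaRG, 48 h exposure, top 100 uM, half-log 8-point, 0.5% DMSO vehicle, duplicates. Read: TP53 mRNA by TaqMan qRT-PCR, normalised to ACTB/GAPDH/POLR2A; bidirectional fit vs DMSO.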

[13] = read-out: UDP glucuronosyltransferase (UGT1A1), UGT1A1 (gene 54658); assay: LTEA_HepaRG_UGT1A1: Life Technologies and Expression Analysis (LTEA) Assay for UDP glucuronosyltransferase (UGT1A1) using HepaRG (AID 2283538); settings: mRNA level, 48 h; actives raise or lower the signal
Method in brief: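 Human liver HepaRG cultures receive test chemical for 48 h, up to 100 uM in 0.5% DMSO, with phenobarbital induction controls. UGT1A1 mRNA is measured by qRT-PCR and normalized to ACTB, GAPDH and POLR2A.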

[14] = read-out: UDP glucuronosyltransferase (UGT1A6), UGT1A6 (gene 54578); assay: LTEA_HepaRG_UGT1A6: Life Technologies and Expression Analysis (LTEA) Assay for UDP glucuronosyltransferase (UGT1A6) using HepaRG (AID 2283539); settings: mRNA level, 48 h; actives raise or lower the signal
Method in brief: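 HepaRG, 48 h post-plating switch to serum-free induction medium; chemical 48 h, 100 uM top, half-log x8, duplicate, 0.5% DMSO. Phenobarbital 1mM induction control. UGT1A6 mRNA by TaqMan qRT-PCR; gain/loss fit vs DMSO.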

[15] = read-out: X-box binding protein 1 (XBP1), XBP1 (gene 7494); assay: LTEA_HepaRG_XBP1: Life Technologies and Expression Analysis (LTEA) Assay for X-box binding protein 1 (XBP1) using HepaRG (AID 2283540); settings: mRNA level, 48 h; actives raise or lower the signal
Method in brief: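 Transcript levels of XBP1, measured by qRT-PCR and normalised to three housekeeping genes, were fitted bidirectionally relative to 0.5% DMSO controls. Human HepaRG cells received eight-point half-log dilutions from 100 uM for 48 h.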

[16] = ATG_XTT_Cytotoxicity: Cytotoxicity Assessment in the Attagene TRANS-FACTORIAL HepG2 Assay (AID 2283584; active = hit-call score of the fitted dose curve at least 0.9, where 1 is the maximum;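 for AC50: cells exposed to compound for 24 h before reading; active means loss of viability signal versus DMSO baseline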)
Method in brief: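 Cells: human HepG2, transiently transfected with MRTU reporter constructs. Exposure 24 h. Readout: XTT, cell number. Baseline/neg ctrl DMSO; loss-of-signal scored.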

[17] = TOX21_p53_BLA_p2_viability: Viability Assessment in the Tox21 HCT-116 p53 Agonism Beta-lactamase Assay, Phase 2 (AID 2283591; active = hit-call score of the fitted dose curve at least 0.9, where 1 is the maximum;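 note: compound exposure lasted 16 h at 37 °C; actives lower the ATP signal meaning cytotoxicity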)
Method in brief: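 HCT116 p53-bla cells, 4000/well, dosed after 5 h plating (217-fold dilution of DMSO stocks) and incubated 16 h at 37C. Viability taken as cellular ATP by CellTiter-Glo luminescence after 30 min RT; signal loss marks cytotoxicity.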

[18] = read-out: succinate dehydrogenase complex iron sulfur subunit B (SDHB), SDHB (gene 6390); assay: LTEA_HepaRG_SDHB: Life Technologies and Expression Analysis (LTEA) Assay for succinate dehydrogenase complex iron sulfur subunit B (SDHB) using HepaRG (AID 2283528); settings: mRNA level, 48 h; actives raise or lower the signal
Method in brief: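 HepaRG, 48 h exposure, 8-pt half-log series from 100 uM in 0.5% DMSO, duplicates. Readout: SDHB mRNA by Fluidigm qRT-PCR vs housekeeping genes; bidirectional fit relative to DMSO.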

[19] = LTEA_HepaRG_LDH_cytotoxicity: Cytotoxicity Assessment in the Life Technologies and Expression Analysis (LTEA) Assay (AID 2283563; active = hit-call score of the fitted dose curve at least 0.9, where 1 is the maximum;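 for AC50: LDH activity released into spent culture medium as a marker of cell death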)
Method in brief: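 Cells were thawed and plated for 48 h. Medium was then replaced with serum-free induction medium. Chemicals (8 half-log points, maximum 100 uM, 0.5% DMSO) were added in duplicate for 48 h, after which spent medium was assayed for LDH.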

Measured: AC50

Sequence of Signal transducer and activator of transcription 3 (Homo sapiens) (P40763 whole entry, looked up): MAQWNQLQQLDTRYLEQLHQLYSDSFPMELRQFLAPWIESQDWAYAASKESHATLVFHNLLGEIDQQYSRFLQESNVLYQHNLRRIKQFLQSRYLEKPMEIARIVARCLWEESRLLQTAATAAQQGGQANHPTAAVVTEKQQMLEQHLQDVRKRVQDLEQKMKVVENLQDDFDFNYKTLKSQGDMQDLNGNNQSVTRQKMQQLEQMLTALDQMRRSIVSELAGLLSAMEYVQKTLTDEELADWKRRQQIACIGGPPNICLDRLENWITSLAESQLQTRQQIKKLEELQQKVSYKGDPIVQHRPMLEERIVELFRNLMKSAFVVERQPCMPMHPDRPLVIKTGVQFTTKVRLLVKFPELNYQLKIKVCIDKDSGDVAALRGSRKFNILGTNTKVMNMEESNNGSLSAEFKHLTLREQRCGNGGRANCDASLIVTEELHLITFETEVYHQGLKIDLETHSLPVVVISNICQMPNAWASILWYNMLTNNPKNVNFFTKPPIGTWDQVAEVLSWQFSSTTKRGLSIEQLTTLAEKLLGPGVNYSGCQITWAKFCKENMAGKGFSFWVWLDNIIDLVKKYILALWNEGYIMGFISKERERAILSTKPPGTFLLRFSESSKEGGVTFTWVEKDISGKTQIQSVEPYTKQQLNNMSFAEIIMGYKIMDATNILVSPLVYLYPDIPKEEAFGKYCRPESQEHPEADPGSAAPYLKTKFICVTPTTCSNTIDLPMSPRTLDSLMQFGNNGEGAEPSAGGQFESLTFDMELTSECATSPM
Sequence of Nuclear factor erythroid 2-related factor 2 (Homo sapiens) (Q16236 whole entry, looked up): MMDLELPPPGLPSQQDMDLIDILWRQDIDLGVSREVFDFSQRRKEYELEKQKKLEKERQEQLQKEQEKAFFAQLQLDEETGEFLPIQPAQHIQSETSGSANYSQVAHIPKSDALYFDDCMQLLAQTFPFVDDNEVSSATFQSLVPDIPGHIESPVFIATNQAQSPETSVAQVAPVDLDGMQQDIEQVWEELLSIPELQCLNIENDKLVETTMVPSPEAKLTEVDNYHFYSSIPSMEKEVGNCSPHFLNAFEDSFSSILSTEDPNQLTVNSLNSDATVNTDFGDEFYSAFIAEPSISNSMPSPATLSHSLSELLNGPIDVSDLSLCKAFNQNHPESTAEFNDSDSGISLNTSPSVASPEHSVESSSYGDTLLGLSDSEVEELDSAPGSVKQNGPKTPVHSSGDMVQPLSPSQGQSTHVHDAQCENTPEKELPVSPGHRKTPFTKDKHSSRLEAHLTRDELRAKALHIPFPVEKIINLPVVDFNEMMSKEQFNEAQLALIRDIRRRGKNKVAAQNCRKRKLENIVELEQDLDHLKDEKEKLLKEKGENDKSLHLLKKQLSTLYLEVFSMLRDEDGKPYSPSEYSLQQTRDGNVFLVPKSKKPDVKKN
Sequence of Cellular tumor antigen p53 (Homo sapiens) (P04637 whole entry, looked up): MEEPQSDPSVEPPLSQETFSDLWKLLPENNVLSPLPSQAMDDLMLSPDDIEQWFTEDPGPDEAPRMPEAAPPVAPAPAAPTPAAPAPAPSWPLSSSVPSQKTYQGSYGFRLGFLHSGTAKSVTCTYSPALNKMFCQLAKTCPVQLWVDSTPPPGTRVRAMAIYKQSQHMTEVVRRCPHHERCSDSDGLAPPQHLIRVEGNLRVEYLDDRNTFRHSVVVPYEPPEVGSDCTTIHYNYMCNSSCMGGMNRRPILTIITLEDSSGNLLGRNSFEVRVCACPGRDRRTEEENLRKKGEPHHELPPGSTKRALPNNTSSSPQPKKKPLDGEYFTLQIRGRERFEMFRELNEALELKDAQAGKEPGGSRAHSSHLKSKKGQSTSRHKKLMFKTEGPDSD

Oc1ccc(O)cc1
active: [17] 72.8 µM and 70 µM
inactive: [1] | [2] | [3] | [4] | [5] | [6] | [7] | [8] | [9] | TIMP1, TIMP1 (gene 7076) | [10] | [11] | [12] | [13] | [14] | [15] | [16] | [17]

CCCCc1nc2cccnc2n1Cc1ccc(-c2ccccc2-c2nnn[nH]2)cc1
active: [1] 65.5 µM | [2] 28.6 µM | [11] 35.5 µM | [13] 18.8 µM
not listed: [18] | [19]
inactive: all other assays above

N[C@@H](Cc1c[nH]c2ccccc12)C(=O)O
not listed: [6] | [11] | [12] | [17]
inactive: all other assays above

CN(C)CCCN1c2ccccc2Sc2ccc(Cl)cc21
active: [1] 79.4 µM | [3] 83.9 µM | [4] 82.4 µM | [7] 82.7 µM | [9] 12.5 µM | [11] 15.8 µM | [16] 43.2 µM | [17] 73.4 µM
not listed: [18] | [19]
inactive: all other assays above

CC(=O)OC1CC(C)OC(C)O1 (stereo unspecified)
not listed: [11] | [12] | [17] | [18] | [19]
inactive: all other assays above

CC(C)OC(=O)C(C)(C)Oc1ccc(C(=O)c2ccc(Cl)cc2)cc1
active: [2] 16.7 µM | [13] 3.76 µM | [14] 50.4 nM
not listed: [6] | [11] | [12] | [17] | [19]
inactive: all other assays above

CN(C)C(=O)NC1(c2ccccc2)CCN(CC[C@@]2(c3ccc(F)c(F)c3)CN(C(=O)c3ccccc3)CCO2)CC1
active: [1] 9.33 µM | [2] 21.1 µM | [7] 25.3 µM | [19] 73.5 µM
not listed: [6] | [11] | [16]
inactive: all other assays above

Cc1cc(Cc2ccc(N)c(C)c2)ccc1N
active: [13] 28.1 µM
not listed: [18] | [19]
inactive: all other assays above
